In PubChem BioAssay (NCI):
This is part of a sample that, as a whole, favours compounds with a hit. Of some 83,000 tested, about 20% had one in any assay.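 For each line, cells grew in 96-well plates with the test compound present at a single concentration for 48 hours.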 Unmarked numbers belong to inactive results. Active and inactive are the calls of the source. How the source made its calls: active means growth percent below 10; inactive means the rest.

test system: HOP-62 NSCLC; test: NCI-60 one-dose screen, 48 h (100 = growth as untreated, 0 = no growth, -100 = all killed); settings: 10 µM unless noted

SMILES	growth
CN1CCN(Cc2ccc(NC(=O)c3[nH]ncc3Nc3ncnc4c3CCC4)cc2)CC1	22.6%
CCN(C(=O)CN1CCN(c2cc3c(cc2F)c(=O)c(C(=O)O)cn3C2CC2)CC1)c1nc(-c2ccc(OC)cc2)cs1	80.9%
C[C@@H]1CC[C@@H]2[C@@H]1[C@H](OC(=O)/C=C/c1ccccc1)[C@]1(C3CCCCC3)C[C@@H](OC(=O)CO)[C@@]2(C)O1	86%
Cc1cc(=O)oc2cc(Oc3nc(-c4ccc(Cl)cc4)cn4c(-c5ccc(Cl)cc5)cnc34)ccc12	99.7%
Nc1cc2ccncc2c2ccccc12	79.6%
O=C([C@@H](COCc1ccccc1)N1C(=O)[C@@H](N2C(=O)OC[C@@H]2c2ccccc2)[C@H]1/C=C/c1ccccc1)N1CCC(CCN2CCCCC2)CC1	77.8%
COc1ccc(N(Cc2cc(OC)c(OC)c(OC)c2)C2OC(=O)c3ccccc32)cc1 (stereo unspecified)	28.1%
Cn1c2ccccc2c2c3c(c4c5ccccc5[nH]c4c21)C(=O)N(N)C3=O	44.3%
COC(/C=C/c1ccc([N+](=O)[O-])cc1)OC	114%
OC(c1cccc(C(F)(F)F)c1)c1cnccc1NC1CCCCCC1 (stereo unspecified)	74.4%
O=C(CNC1C2CC3CC(C2)CC1C3)Sc1nnc2sc3ccccc3n12 (stereo unspecified)	104%
C=CC[N+]1(CC)CCN=C1CCCCCCCCCCCCCCCCC (stereo unspecified)	-95% (active)
O=C(Nc1ccc(CN2CCOCC2)cc1)c1[nH]ncc1Nc1ncnc2sccc12	20.1%
O=c1c(/C=C/c2ccco2)nnc(SCCN2CCOCC2)n1/N=C/c1ccc([N+](=O)[O-])cc1	101%
COc1cc(C2CC(=O)Nc3c2c(C)nn3-c2nc3ccccc3[nH]2)cc(OC)c1OC (stereo unspecified)	104%
CCCCN(CCCC)CCC(C)(O)c1cc2ccccc2c2ccccc12 (stereo unspecified)	106%
OCCNCCNc1c2ccccc2nc2ccccc12	60.7%
C/C(=C(/c1ccc(O)cc1)c1ccc(OCCN(C)C)cc1)c1ccccc1	79.8%
CC#Cc1nc2ccccc2c(=O)[nH]1	58.3%

SMILES	growth
CNC(=O)c1cc(Oc2ccc3nc(NC(=O)Nc4ccc(N5CCC(N(C)C)CC5)cc4)sc3c2)ccn1	93.5%
CCN(CC)CCCNc1cc(OC)cc2nc3cc(Cl)ccc3nc12	-47.3% (active)
Cn1c2ccccc2c2c3c(c4c5ccccc5n(CCCCCC#N)c4c21)C(=O)N(O)C3=O	27.2%
CN1CCN(Cc2ccc(NC(=O)c3[nH]ncc3Nc3ccnc4ccsc34)cc2)CC1	40.4%
O=C(NCc1cccc(C(F)(F)F)c1)[C@H](CCC(=O)N1CCN(C2CCCCC2)CC1)N1C(=O)[C@@H](N2C(=O)OC[C@@H]2c2ccccc2)[C@H]1/C(Cl)=C/c1ccccc1	55.6%
CC/C(=C(\c1ccccc1)c1ccc(OCCNC)cc1)c1ccccc1	-64.2% (active)
O=C(COCc1c(-c2ccccc2)no[n+]1[O-])Nc1ccc(C(=O)/C=C/c2ccc3c(c2)OCO3)cc1	108%
COc1ccc2nc(NC(=O)c3cccnc3Nc3cc(OC)c(OC)c(OC)c3)sc2c1	16.7%
CCCCCCCCCc1cc(CN2CCCCC2)c(O)c(CN2CCCCC2)c1	78.4%
CCOc1ccc(Nc2nc(-c3c(C)nc4ncccn34)cs2)cc1	17.9%
C=C1CCC2C3(C)COC(C)(C)OC3CCC2(C)C1C/C=C1/C(=O)OCC1OC(C)=O (stereo unspecified)	112%
CSc1nc(NCCO)c(C#N)c(-c2cccc(N)c2)n1	83.7%
Nc1ccc(N2CCOCC2)cc1	90.8%
O=C1C[C@H](Sc2nc(-c3ccc(F)cc3)cc(C(F)(F)F)n2)[C@H]2CO[C@@H]1O2	104%
Cc1nc2sc(C(=O)Nc3cccc4c3OCCO4)c(N)c2cc1C(C)O (stereo unspecified)	-3.21% (active)
COc1cc(NCCCCN=C(N)N)c2ncccc2c1	80.9%
CCOC(=S)SCc1ccc(Cl)cc1	101%
NCc1cn2cc(Cl)sc2n1	112%
O=C1C=CC(=O)c2c1nc1n2CCCC1	80%

test system: NCI-H460 lung; test: as above; settings: 10 µM unless noted

SMILES	growth
CN1CCN(Cc2ccc(NC(=O)c3[nH]ncc3Nc3ncnc4c3CCC4)cc2)CC1	6.72% (active)
CCN(C(=O)CN1CCN(c2cc3c(cc2F)c(=O)c(C(=O)O)cn3C2CC2)CC1)c1nc(-c2ccc(OC)cc2)cs1	-2.51% (active)
C[C@@H]1CC[C@@H]2[C@@H]1[C@H](OC(=O)/C=C/c1ccccc1)[C@]1(C3CCCCC3)C[C@@H](OC(=O)CO)[C@@]2(C)O1	68.3%
Cc1cc(=O)oc2cc(Oc3nc(-c4ccc(Cl)cc4)cn4c(-c5ccc(Cl)cc5)cnc34)ccc12	93.3%
Nc1cc2ccncc2c2ccccc12	58.2%
O=C([C@@H](COCc1ccccc1)N1C(=O)[C@@H](N2C(=O)OC[C@@H]2c2ccccc2)[C@H]1/C=C/c1ccccc1)N1CCC(CCN2CCCCC2)CC1	94.2%
COc1ccc(N(Cc2cc(OC)c(OC)c(OC)c2)C2OC(=O)c3ccccc32)cc1 (stereo unspecified)	10.4%
Cn1c2ccccc2c2c3c(c4c5ccccc5[nH]c4c21)C(=O)N(N)C3=O	17.5%
COC(/C=C/c1ccc([N+](=O)[O-])cc1)OC	112%
OC(c1cccc(C(F)(F)F)c1)c1cnccc1NC1CCCCCC1 (stereo unspecified)	-23.9% (active)
O=C(CNC1C2CC3CC(C2)CC1C3)Sc1nnc2sc3ccccc3n12 (stereo unspecified)	97.9%
C=CC[N+]1(CC)CCN=C1CCCCCCCCCCCCCCCCC (stereo unspecified)	-100% (active)
O=C(Nc1ccc(CN2CCOCC2)cc1)c1[nH]ncc1Nc1ncnc2sccc12	3.28% (active)
O=c1c(/C=C/c2ccco2)nnc(SCCN2CCOCC2)n1/N=C/c1ccc([N+](=O)[O-])cc1	103%
COc1cc(C2CC(=O)Nc3c2c(C)nn3-c2nc3ccccc3[nH]2)cc(OC)c1OC (stereo unspecified)	100%
CCCCN(CCCC)CCC(C)(O)c1cc2ccccc2c2ccccc12 (stereo unspecified)	90.1%
OCCNCCNc1c2ccccc2nc2ccccc12	54.6%
C/C(=C(/c1ccc(O)cc1)c1ccc(OCCN(C)C)cc1)c1ccccc1	93.7%
CC#Cc1nc2ccccc2c(=O)[nH]1	73%

SMILES	growth
CNC(=O)c1cc(Oc2ccc3nc(NC(=O)Nc4ccc(N5CCC(N(C)C)CC5)cc4)sc3c2)ccn1	81.6%
CCN(CC)CCCNc1cc(OC)cc2nc3cc(Cl)ccc3nc12	-16.2% (active)
Cn1c2ccccc2c2c3c(c4c5ccccc5n(CCCCCC#N)c4c21)C(=O)N(O)C3=O	2.84% (active)
CN1CCN(Cc2ccc(NC(=O)c3[nH]ncc3Nc3ccnc4ccsc34)cc2)CC1	8.74% (active)
O=C(NCc1cccc(C(F)(F)F)c1)[C@H](CCC(=O)N1CCN(C2CCCCC2)CC1)N1C(=O)[C@@H](N2C(=O)OC[C@@H]2c2ccccc2)[C@H]1/C(Cl)=C/c1ccccc1	47.8%
CC/C(=C(\c1ccccc1)c1ccc(OCCNC)cc1)c1ccccc1	-71.3% (active)
O=C(COCc1c(-c2ccccc2)no[n+]1[O-])Nc1ccc(C(=O)/C=C/c2ccc3c(c2)OCO3)cc1	112%
COc1ccc2nc(NC(=O)c3cccnc3Nc3cc(OC)c(OC)c(OC)c3)sc2c1	0.16% (active)
CCCCCCCCCc1cc(CN2CCCCC2)c(O)c(CN2CCCCC2)c1	49.1%
CCOc1ccc(Nc2nc(-c3c(C)nc4ncccn34)cs2)cc1	5.6% (active)
C=C1CCC2C3(C)COC(C)(C)OC3CCC2(C)C1C/C=C1/C(=O)OCC1OC(C)=O (stereo unspecified)	95.4%
CSc1nc(NCCO)c(C#N)c(-c2cccc(N)c2)n1	99.6%
Nc1ccc(N2CCOCC2)cc1	104%
O=C1C[C@H](Sc2nc(-c3ccc(F)cc3)cc(C(F)(F)F)n2)[C@H]2CO[C@@H]1O2	106%
Cc1nc2sc(C(=O)Nc3cccc4c3OCCO4)c(N)c2cc1C(C)O (stereo unspecified)	15.8%
COc1cc(NCCCCN=C(N)N)c2ncccc2c1	104%
CCOC(=S)SCc1ccc(Cl)cc1	110%
NCc1cn2cc(Cl)sc2n1	103%
O=C1C=CC(=O)c2c1nc1n2CCCC1	24.6%
